From PubChem
Hsp70 act: Hsp70 transcriptional activators, primary screen, cell-based, HeLa, Hsp70 promoter luciferase, luminescence, 10 µM; HeLa Hsp70 promoter luciferase reporter; scaled: vehicle 0, proteasome-inhibitor control 100%; activation, % at 10 µM; hit rate 0.04% among 200,000;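 active means activation above the mean across all tested compounds plus 3 SD, cutoff set per campaign, cut at about 5.5% in these data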
CHOP inhibitor: inhibitors of CHOP promoter induction, primary screen, cell-based, unfolded protein response, luciferase reporter. CHO-K1 CHOP-promoter luciferase, tunicamycin-induced, 15-18 h. inhibition, % at 10 µM. hit rate 3.8% among 220,000;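 active means compounds that reduced the stress-induced luciferase reporter signal by more than about 70% of percent inhibition, limit read from the data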
S1P4 agonist: S1P4 receptor agonists, primary screen, cell-based; Sphingosine 1-phosphate receptor 4 (Homo sapiens), O95977; S1P4-expressing cell line, agonist reporter assay; activation, % at 4.98 µM; hit rate 0.35% among 220,000; AID 1509, 2009; in the data active means activation above about 11%
Target sequence (O95977 whole entry, looked up): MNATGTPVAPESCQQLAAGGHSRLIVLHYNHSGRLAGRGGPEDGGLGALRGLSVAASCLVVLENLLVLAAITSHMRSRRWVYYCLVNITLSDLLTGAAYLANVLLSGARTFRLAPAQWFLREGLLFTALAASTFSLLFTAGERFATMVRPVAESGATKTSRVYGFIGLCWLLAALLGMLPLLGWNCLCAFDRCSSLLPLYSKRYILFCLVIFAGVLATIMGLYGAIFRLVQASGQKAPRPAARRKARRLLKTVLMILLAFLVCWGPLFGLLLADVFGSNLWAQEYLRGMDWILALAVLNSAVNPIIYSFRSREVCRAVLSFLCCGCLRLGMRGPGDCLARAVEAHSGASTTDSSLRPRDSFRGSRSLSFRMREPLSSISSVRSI
S1P4 antag: S1P4 receptor antagonists, primary screen, cell-based | S1P4-expressing cells, antagonist mode, reporter read-out | inhibition, % at 4.98 µM | hit rate 0.26% among 220,000 | AID 1510, 2009; in the data active means inhibition above about 29%
Hits are given with their value; i = inactive; nt = no result shown; ! = not confirmed by another sample. Only some compounds are listed: those with a hit (about 4.2% of all), similar ones and a draw of the others.

SMILES	Hsp70 act	CHOP inhibitor	S1P4 agonist	S1P4 antag
O=C(Nc1nc(-c2ccccc2)cs1)Nc1ccc(F)cc1F	i	88.6	i	i
O=C(NCC1OCCc2ccccc21)c1ccc(NC(=O)c2ccccc2Cl)cc1 (stereo unspecified)	i	i	i	i
Cc1ccc2oc(-c3cccc(NC(=O)C4CCCO4)c3)nc2c1 (stereo unspecified)	i	i	i	i
CCCN(Cc1cc2cc(OC)ccc2[nH]c1=O)C(=O)c1ccco1	nt	i	i	i
O=C1NN(c2ccc(F)cc2)C(=O)/C1=C\c1cnn(-c2ccccc2)c1	i	70	i	i
Cc1ccc2nc(SCC(=O)N3c4ccccc4CC3C)c(C)cc2c1 (stereo unspecified)	i	77.8	i	i
CCOc1cc(/C=N/N=C(\N)c2nonc2N)cc(Br)c1OCc1cccc2ccccc12	i	95	i	i
S=C(NCc1ccco1)N1CCN(Cc2ccc(Cl)cc2Cl)CC1	i	74	i	i
CCOC(=O)c1cnc(-n2nc(C)cc2C)nc1NNc1cc(-c2ccccc2)nc(C)n1	i	74.3	i	i
NC(=O)c1ccsc1NC(=O)COC(=O)Cc1cccc2ccccc12	i	85	i	i
C=CCn1c(SCC(=O)Nc2sccc2C(N)=O)nc2ccccc2c1=O	i	i	i	i
CN1CCN(CCCN2c3ccccc3Sc3ccc(C(F)(F)F)cc32)CC1	i	95.9!	i	i
O=C(CCCN1C(=O)/C(=C/c2ccccc2Cl)SC1=S)NNC(=O)c1ccncc1	nt	i	i	i
CCOC(=O)c1cnc2c(cnn2C)c1NCCC(O)C(F)(F)F (stereo unspecified)	i	i	i	i
COc1cc(NC(=O)c2cccs2)ccc1NC(=O)c1cc2ccccc2o1	i	91.2	i	i
C/C(N)=C(/C#N)C(=O)CSc1nnc(-c2ccccc2Br)o1	i	i	i	i
CCCCNCC1C(Oc2ccc(Cl)cc2)C(=O)N1c1ccccc1C (stereo unspecified)	i	77.4	i	i
Cc1sc2nc(CSc3ccccc3)nc(N3CCOCC3)c2c1C	i	72	i	i
NC(=O)c1cc(-c2ccccc2)nc(N2CCOCC2)n1	i	i	i	i
O=C(c1ccccc1Nc1ccc(SC(F)F)cc1)N1CCCCCC1	i	86.5	i	i
CN1Cc2c(N3CCOCC3)nc3sc(C#N)c(N)c3c2CC1(C)C	nt	i	i	i
Cc1ccccc1N=Nc1ccc(O)c2ncccc12	i	105.6	i	i
c1ccc(OCc2nc(-c3ccncc3)no2)cc1	i	i	i	i
Cc1cnc(NC(=O)c2ccc(-c3nc4ccccc4s3)o2)s1	i	73.8	i	i
COc1cc(/C=C2\SC(=O)N(Cc3ccc(Cl)cc3)C2=O)cc([N+](=O)[O-])c1O	i	106.5	i	i
SMILES	Hsp70 act	CHOP inhibitor	S1P4 agonist	S1P4 antag
Cc1ccc(/C=N/Nc2ccc(Cl)nn2)cc1	nt	78.2	i	i
O=c1cc(-c2c(F)c(F)c(F)c(F)c2F)oc2ccccc12	i	i	i	i
O=C1CC(c2ccccc2)CN1C(=O)c1cccc([N+](=O)[O-])c1 (stereo unspecified)	i	i	i	i
COc1cc(C(=O)NC2CCCCC2)ccc1OCc1ccc(Cl)cc1Cl	i	84.8	i	i
CCc1ccc(N(C(=O)c2snc(C(N)=O)c2N)C(C(=O)NCCC(C)C)c2c[nH]c3ccccc23)cc1 (stereo unspecified)	i	86.5	i	i
CCCCC(=O)N(CCOC)c1nnc(-c2ccccc2C)s1	i	74	i	i
O=[N+]([O-])c1ccc(/C=N/Nc2nc(NCc3ccccc3)nc(N3CCOCC3)n2)cc1	i	i	i	i
Cc1ccc2nc(-c3cccnc3SCC(=O)N3c4ccccc4CC3C)[nH]c2c1 (stereo unspecified)	i	i	i	i
Cc1ccc(N=c2ssnc2Cl)cc1	i	i	i	i
CCCCc1nc2sc3c(SCC(=O)NCc4ccco4)ncnc3c2c2c1CCC2	i	86.1	i	i
CC(=O)c1c(OC(=O)c2cccc(Cl)c2)c2ccccc2n1C	nt	i	i	i
CN(C)S(=O)(=O)c1cccc(C(=O)Nc2ccccc2)c1	i	i	i	i
CCCn1nnnc1NCc1ccc(N2CCCC2)cc1	i	i	i	i
O=C(/C=C1\C(=O)Nc2ccccc21)/C=C1\C(=O)Nc2ccccc21	nt	i	i	46
O=C(O)c1ccc(Oc2ccc(C(F)(F)F)cn2)cc1	i	i	i	i
O=C(Oc1nsnc1N1CCOCC1)N1CCOCC1	i	71	i	i
COc1ccc(C(=O)NCc2nnc(SCC(=O)Nc3ccccc3F)o2)cc1	i	i	i	i
O=[N+]([O-])c1ccccc1-c1ccc(/C=N/n2cnnc2)o1	i	i	i	i
CCOc1cccc(-c2nnc3sc(COc4ccc(C)cc4)nn23)c1	i	70.3	i	i
CC(C)(C)NS(=O)(=O)c1ccc(CCC(=O)Nc2cc(Cl)ccc2Oc2ccccc2)cc1	i	i	i	i
Clc1ccc(Cn2cnc3ccccc32)cc1	i	i	i	i
O=c1c(-c2cnn(-c3ccccc3)c2)coc2cc(O)ccc12	i	i	i	i
C=C(C)c1cccc(C(C)(C)NC(=O)Nc2nnc(C(C)C)s2)c1	nt	i	i	i
CC(=O)OCc1c(C(F)(F)F)nn(C)c1Oc1cccc(C(F)(F)F)c1	i	75.4	i	i
CCCc1cc(=O)[nH]c(Nc2ccc(OC)c(Cl)c2)n1	i	77.5	i	i
SMILES	Hsp70 act	CHOP inhibitor	S1P4 agonist	S1P4 antag
COc1cccc(S(=O)(=O)NCc2ccc(C(=O)Nc3cccc(Cl)c3)cc2)c1	i	71	i	i
Cc1ccc(C)c(C(=O)CN2C(=O)CCC2=O)c1	i	i	i	i
O=C(CCN1C(=O)c2cccc3cccc(c23)C1=O)NCc1cccnc1	i	i	i	i
CCc1ccc(OCC(=O)N/N=C(\C)c2ccc(OC(F)F)cc2)cc1	i	78	i	i
Oc1ccc(/C=C/c2ccc3ccccc3n2)cc1	i	i	i	i
CC[n+]1c(/C=C/c2c[nH]c3ccccc23)ccc2cc(C)ccc21	i	75.3	i	i
O=C(Nc1ccc(S(=O)(=O)Nc2ccccc2)cc1)C1COc2ccccc2O1 (stereo unspecified)	i	84.7	i	i
COc1ccc(CCNC(=O)c2ccc3nc(-c4ccco4)c(-c4ccco4)nc3c2)cc1OC	i	i	i	i
Cn1c(=O)c(=O)n(C)c2cc(S(=O)(=O)N3CCC(Cc4ccccc4)CC3)ccc21	i	i	i	i
O=[N+]([O-])c1cc(S(=O)(=O)N2CCCCCC2)ccc1Cl	i	i	i	86
CCc1cc2c(-c3ccccc3)cc(=O)oc2cc1OC(=O)c1cccs1	i	70.4	i	i
Oc1ccc(-c2nccc(-c3ccc(Cl)cc3Cl)n2)cc1	i	79.9	i	i
Cc1ccc(-c2nnc(SCc3ccc(C#N)cc3)n2Cc2ccco2)cc1	i	i	i	i
CCC(Sc1ncccc1C(=O)OC(C)C)C(=O)N1CCOCC1 (stereo unspecified)	i	i	i	i
O=C1c2ccccc2C(=O)N1/N=C/c1ccc(O)c(O)c1O	nt	i	i	i
